This note sets out measurements from PubChem BioAssay (NCI).

Compounds without any hit were thinned out: in the full panel of roughly 83,000, 20% have a hit.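 Plates (96-well) were seeded with cells, treated with compound at one concentration, and incubated for 48 hours before percent growth was determined.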 Active and inactive are the calls of the source. Rule for the calls: active = growth percent below 10; inactive = the rest.

The subject of this assay is U251 CNS. As to the kind of experiment: NCI-60 one-dose screen, 48 h (100 = growth as untreated, 0 = no growth, -100 = all killed). To be noted: 10 µM unless noted.
In the case of `NC(=O)N1N=C(c2cc3ccccc3oc2=O)CC1c1cn(-c2ccccc2)nc1-c1ccc(Cl)cc1` (centres undefined), the growth was 30.5% (inactive). With `COc1cnc2c(c1)C(=O)c1c-2n(CCCNCC2CC2)c(=O)c2cc(F)ccc12` the figure was -50.4% (active). As for `O=C(Nc1cc(F)cc2cccnc12)c1cnc(N2CCOCC2)cn1`, the figure is 94.6% (inactive); as for `O=C1[C@H]2Cc3c([nH]c4ccccc34)[C@@H](c3c(Cl)cccc3Cl)N2C(=O)CN1C1CCN(Cc2ccccc2)CC1`, 50.1% (inactive); as for `COc1cc(/C=N/n2cnc3oc(-c4ccccc4)cc3c2=N)cc(CN2CCN(C)CC2)c1O`, 108% (inactive). With `Oc1ccc(-c2nnc(SCc3ccc(O)c4ncccc34)n2-c2ccccc2)cc1` the figure was 9.39% (active); with `CN(C)C(=O)c1ccccc1-n1cnc2ccccc2c1=O`, 99.3% (inactive). With `Oc1ccc(CSc2nnc(-c3ccc(Cl)cc3)o2)c2cccnc12`, the growth was 10.5% (inactive). As to `NNC(=O)c1sc2nc(-c3cnccn3)cc(-c3cccs3)c2c1N`, the growth is 90% (inactive). Consider `COc1ccc(OC)c([C@H]2c3[nH]c4ccccc4c3C[C@H]3C(=O)N(CCCCCCC(=O)NO)CC(=O)N23)c1`, for which the growth is 81.1% (inactive).

For `CCCCCCCCNC(=O)c1ccc(Cn2c(CCCC)nc3c(N)nc4ccccc4c32)cc1`, the growth is -59% (active).

Consider `O=C1[C@@H]2Cc3c([nH]c4ccccc34)[C@H](c3c(Cl)cccc3Cl)N2C(=O)CN1C1CCN(Cc2c(F)cccc2F)CC1`, for which the growth was 73.5% (inactive). With `O=C(CCCCCCN1CC(=O)N2[C@@H](c3cccc(Cl)c3)c3[nH]c4ccccc4c3C[C@H]2C1=O)NO` the figure was 44.9% (inactive); with `CC(C)N=C(N/C(N)=N/c1nc2ccccc2s1)NC(C)C`, 57.6% (inactive). As for `CCCCOc1ccc(S(=O)(=O)N2CCN(c3nccc(N4CCOCC4)n3)CC2)cc1`, the growth was 27.2% (inactive). With `O=C(NCCCNc1cc(-c2cn(-c3ccccc3)nc2-c2cccc(O)c2)ccn1)Nc1cc(C(F)(F)F)cc(C(F)(F)F)c1`, the growth is 51.5% (inactive). With `O=[N+]([O-])c1ccc(-c2nnc(SCc3ccc(O)c4ncccc34)n2-c2ccccc2)cc1` the figure was 14% (inactive); with `Cc1ccc(Nc2ncnc3c2c(C)nn3-c2ccc([N+](=O)[O-])cc2)cc1`, 60.1% (inactive). For the compound `COc1cc2cc(Oc3ccc(NC(=O)Nc4cc(C(F)(F)F)cc(C(F)(F)F)c4)cc3)c(C)nc2cc1OCCN(C)C`, the growth was 107% (inactive). For the compound `COc1cc2cc(Oc3ccc(NC(=O)Nc4cccc(C(F)(F)F)c4)cc3)c(C)nc2cc1OCCN(C)C`, the growth is 84.8% (inactive).

`N/C(=N\c1nc2ccc([N+](=O)[O-])cc2s1)C(Cl)(Cl)Cl`: the growth is 43.9% (inactive). With `Nc1ccc(-c2nnc(SCc3ccc(O)c4ncccc34)o2)cc1` the figure was -6.47% (active); with `COc1ccc(-c2ccnc3c(C#N)c(Nc4ccccc4)nn23)cc1OC`, 87.7% (inactive). On to `Nc1c(C(=O)c2ccccc2)sc2nc(-c3cnccn3)cc(-c3cccs3)c12`, for which the growth is 104% (inactive). With `C/C(=C(/C)C1CC1CCN(C(=O)c1ccccn1)S(=O)(=O)c1ccc(C)cc1)C1CCCCC1` (centres undefined) the figure was 103% (inactive); with `Oc1ccc(CSc2nnc(-c3ccccc3)n2-c2ccccc2)c2cccnc12`, 12.8% (inactive); with `Oc1ccc(CSc2nnc(-c3ccc(Oc4ccccc4)cc3)n2-c2ccccc2)c2cccnc12`, 11.9% (inactive). With `O=C(CSc1ccc(-c2nc3ccccc3[nH]2)cn1)N1CCN(c2ccccc2F)CC1` the figure was 90.5% (inactive).

Take `COc1cc2cc(Oc3ccc(NC(=O)c4cccc(C(F)(F)F)c4)cc3)c(C)nc2cc1OCCN(C)C`: the growth was 63.4% (inactive). Regarding `CCCC(=O)NC(c1cccnc1)c1cc(C(C)=O)c2cccnc2c1O` (centres undefined), the growth was 23.3% (inactive).

As to `O=C(CCCCCCN1CC(=O)N2[C@@H](c3ccc(Cl)c(F)c3)c3[nH]c4ccccc4c3C[C@H]2C1=O)NO`, the growth was 85.1% (inactive). Regarding `O=C1NC(=O)/C(=C/c2ccc(OCc3cc4ccccc4nc3Cl)cc2)S1`, the growth was 101% (inactive). With `O=C(O)c1ccc(-n2cc(CNc3ccc(F)cc3)c(-c3ccc(C(F)(F)F)cc3)n2)cc1` the figure was 79.3% (inactive); with `Oc1ccc(CSc2nnc(-c3ccncc3)o2)c2cccnc12`, 15.8% (inactive); with `COc1ccc(C2C(C#N)=C(N)Oc3c2sc2ccc(C)cc32)cc1` (centres undefined), 26.9% (inactive). With `Oc1ccc(CSc2nnc(-c3ccncc3)n2-c2ccccc2)c2cccnc12` the figure was 15.8% (inactive); with `Oc1ccc(CSc2nnc(-c3cnccn3)n2-c2ccccc2)c2cccnc12`, 20.4% (inactive). As for `O=C(COc1ccc(/C=C2\SC(=O)NC2=O)cc1)Nc1ccc(C(=O)/C=C/c2cc3ccccc3nc2Cl)cc1`, the figure is 69% (inactive); as for `COc1ccc(N2CCN(C(=O)CSc3ccc(-c4nc5cc(C)c(C)cc5[nH]4)cn3)CC2)cc1`, 95.9% (inactive).
